Several values for one entry are separate records, joined by “and”; a condition that tells them apart may be missing. Equal values may be shown once. Records with an inconclusive call do not appear. Entries that show only a call come without a potency. The source holds several records for some structures; these can differ, active in one and inactive in another. Activity calls are given as the source filed them. The call rests on the fitted dose curve; in most records, active means well fitted curve in the direction sought with a large enough effect in the repeat runs; inconclusive means weak or mixed curves; inactive means no such curve, though single readings can be large; an effect the other way counts as inactive or inconclusive.
Experiments:
[1] = Caspase-3/7 induction in HepG2 cells by small molecules, qHTS assay (AID 1346978); conditions: HepG2 caspase-3/7 activation, Caspase-Glo luminescence, 17 h; series mostly up to 92.4 µM; further: nearly all actives have a fitted effect of over 15% in size; further: potency means the concentration at half of the fitted maximal effect
How it was run: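 Wild-type HepG2 cells (2,000/well) were settled 5 h at 37 C, 5% CO2, then exposed to compounds in DMSO for 17 h. Caspase-3/7 activity was read by luminescence 30 min after adding Caspase-Glo 3/7 reagent at room temperature.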

[2] = Caspase-3/7 induction in CHO-K1 cells by small molecules, qHTS assay (AID 1346980); conditions: CHO-K1 caspase-3/7 induction, Caspase-Glo luminescence, 17 h; series mostly up to 92.4 µM; further: nearly all actives have a fitted effect of over 15% in size
How it was run: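 Wild-type cells were seeded at 1,500 per well and settled 5 hr at 37 C, 5% CO2, then exposed to DMSO-dissolved compounds for 17 hr. Caspase-Glo 3/7 reagent was added, and luminescence was read after 30min at room temperature.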

[3] = Caspase-3/7 induction in HepG2 cells by small molecules, qHTS cell viability counter screen (AID 1346981); conditions: CellTiter-Fluor fluorescence, 17 h; series mostly up to 92.4 µM; further: nearly all actives have a fitted effect of over 30% in size
How it was run: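 CellTiter-Fluor fluorescence measured viability in the same wells used for Caspase-Glo 3/7. HepG2 (wild type) at 2,000 cells/well were pre-incubated 5 hr, dosed, and given reagent at 16 hr, with 1 hr further at 37C.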

[4] = biological target: Cytochrome P450 2D6 (Homo sapiens) (UniProt P10635); experiment: Cytochrome P450 Family 2 Subfamily D Member 6 (CYP2D6) small molecule antagonists: luciferase reporter qHTS assay (AID 1671196); conditions: P450-Glo CYP2D6 enzyme assay, luciferin luminescence, 1 h; series mostly up to 115 µM; further: nearly all actives have a fitted effect of over 50% in size; further: potency means the concentration at half of the fitted maximal effect
How it was run: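 CYP2D6 activity was followed as luminescence from its luciferin product after a 1 h NADPH-driven reaction at room temperature. Enzyme-substrate mix and compound were pre-incubated for 10 min, and the signal was read 20 min after adding detection reagent.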

[5] = biological target: Cytochrome P450 2C19 (Homo sapiens) (UniProt P33261); experiment: Cytochrome P450 Family 2 Subfamily C Member 19 (CYP2C19) small molecule antagonists: luciferase reporter qHTS assay (AID 1671197); conditions: P450-Glo CYP2C19 enzyme, luciferin luminescence, 1 h; series mostly up to 115 µM; further: nearly all actives have a fitted effect of over 65% in size; further: potency means the concentration at half of the fitted maximal effect
How it was run: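 Luminescent readout of CYP2C19 activity: luciferin product detected 20 min after adding detection reagent. Before that, compound and enzyme-substrate mix preincubated 10 min at room temperature; NADPH-regenerating system started a 1 h, 37C reaction. Ketoconazole as positive control.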

[6] = Caspase-3/7 induction in CHO-K1 cells by small molecules, qHTS cell viability counter screen (AID 1346979); conditions: CellTiter-Fluor fluorescence, 17 h; series mostly up to 92.4 µM; further: nearly all actives have a fitted effect of over 35% in size; further: potency means the concentration at half of the fitted maximal effect
How it was run: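 Viability readout by fluorescence (CellTiter-Fluor) on wild-type CHO-K1 cells exposed for 16hr at 37C and 5% CO2 to compounds delivered in DMSO; reagent incubated 1hr before reading.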

[7] = biological target: Nuclear receptor subfamily 1 group I member 2 (Homo sapiens) (UniProt O75469); experiment: Human pregnane X receptor (PXR) small molecule agonists, qHTS assay (AID 1346982); conditions: PXR-Luc HepG2, CYP3A4 luciferase reporter, 24 h; series mostly up to 92.4 µM; further: nearly all actives have a fitted effect of over 35% in size; further: potency means the concentration at half of the fitted maximal effect
How it was run: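 Agonist mode: luminescence from ONE-Glo after 24 h compound exposure at 37C in HepG2 cells carrying hPXR-responsive CYP3A4 luciferase, plated in charcoal-stripped serum medium 5 h beforehand.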

[8] = biological target: Nuclear receptor subfamily 1 group I member 2 (Rattus norvegicus) (UniProt Q9R1A7); experiment: Rat pregnane X receptor (rPXR) activation by small molecules, qHTS assay (AID 1346983); conditions: rPXR luciferase reporter cells, One-Glo luminescence, 24 h; max activation: stronger effect = higher value; further: nearly all actives have a fitted effect of over 20% in size
How it was run: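 Cell-based rPXR luciferase reporter assay, 2,000 cells per well, rested 5hr at 37 C before compound addition in DMSO, then 24 hr at 37 C. One-Glo reagent was added and luminescence read after 30 min at room temperature.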

Nuclear receptor subfamily 1 group I member 2 (Homo sapiens), sequence (O75469 whole entry, looked up): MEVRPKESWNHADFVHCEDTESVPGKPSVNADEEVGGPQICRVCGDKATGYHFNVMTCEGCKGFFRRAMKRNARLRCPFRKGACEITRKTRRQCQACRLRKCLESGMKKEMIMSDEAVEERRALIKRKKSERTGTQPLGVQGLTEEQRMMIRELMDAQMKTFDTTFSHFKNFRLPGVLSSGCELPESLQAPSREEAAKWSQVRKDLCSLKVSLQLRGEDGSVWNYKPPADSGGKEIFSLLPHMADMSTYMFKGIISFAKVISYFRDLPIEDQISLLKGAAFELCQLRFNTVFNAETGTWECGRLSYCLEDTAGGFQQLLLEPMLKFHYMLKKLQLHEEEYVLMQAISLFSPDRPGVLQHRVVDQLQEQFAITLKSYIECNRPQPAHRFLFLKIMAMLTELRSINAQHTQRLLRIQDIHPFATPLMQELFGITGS
Cytochrome P450 2D6 (Homo sapiens), sequence (P10635 whole entry, looked up): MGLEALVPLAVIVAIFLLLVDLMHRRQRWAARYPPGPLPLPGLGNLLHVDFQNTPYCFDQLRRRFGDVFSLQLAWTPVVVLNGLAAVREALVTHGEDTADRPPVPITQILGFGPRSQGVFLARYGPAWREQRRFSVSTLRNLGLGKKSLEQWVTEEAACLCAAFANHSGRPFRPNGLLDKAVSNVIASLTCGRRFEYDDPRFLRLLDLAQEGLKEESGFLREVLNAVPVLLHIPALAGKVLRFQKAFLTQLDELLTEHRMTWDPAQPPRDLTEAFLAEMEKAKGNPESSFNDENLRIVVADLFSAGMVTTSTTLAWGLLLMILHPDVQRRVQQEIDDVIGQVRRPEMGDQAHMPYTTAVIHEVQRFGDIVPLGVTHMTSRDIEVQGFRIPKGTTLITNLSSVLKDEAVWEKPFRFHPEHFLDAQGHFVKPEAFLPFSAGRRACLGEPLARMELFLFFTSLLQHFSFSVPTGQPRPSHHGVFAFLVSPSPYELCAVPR
Cytochrome P450 2C19 (Homo sapiens), sequence (P33261 whole entry, looked up): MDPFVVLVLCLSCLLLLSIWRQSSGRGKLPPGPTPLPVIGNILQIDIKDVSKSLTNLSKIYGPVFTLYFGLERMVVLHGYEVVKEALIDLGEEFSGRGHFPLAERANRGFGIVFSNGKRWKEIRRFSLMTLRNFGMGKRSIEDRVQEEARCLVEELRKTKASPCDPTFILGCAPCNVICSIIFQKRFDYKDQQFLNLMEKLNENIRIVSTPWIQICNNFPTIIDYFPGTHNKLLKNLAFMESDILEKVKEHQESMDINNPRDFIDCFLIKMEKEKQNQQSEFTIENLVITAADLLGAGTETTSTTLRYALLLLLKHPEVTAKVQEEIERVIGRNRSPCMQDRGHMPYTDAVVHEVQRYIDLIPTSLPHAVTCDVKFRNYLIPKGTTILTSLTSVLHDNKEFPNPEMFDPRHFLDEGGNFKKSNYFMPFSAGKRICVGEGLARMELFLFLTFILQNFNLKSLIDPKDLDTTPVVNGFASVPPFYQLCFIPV
Nuclear receptor subfamily 1 group I member 2 (Rattus norvegicus), sequence (Q9R1A7 whole entry, looked up): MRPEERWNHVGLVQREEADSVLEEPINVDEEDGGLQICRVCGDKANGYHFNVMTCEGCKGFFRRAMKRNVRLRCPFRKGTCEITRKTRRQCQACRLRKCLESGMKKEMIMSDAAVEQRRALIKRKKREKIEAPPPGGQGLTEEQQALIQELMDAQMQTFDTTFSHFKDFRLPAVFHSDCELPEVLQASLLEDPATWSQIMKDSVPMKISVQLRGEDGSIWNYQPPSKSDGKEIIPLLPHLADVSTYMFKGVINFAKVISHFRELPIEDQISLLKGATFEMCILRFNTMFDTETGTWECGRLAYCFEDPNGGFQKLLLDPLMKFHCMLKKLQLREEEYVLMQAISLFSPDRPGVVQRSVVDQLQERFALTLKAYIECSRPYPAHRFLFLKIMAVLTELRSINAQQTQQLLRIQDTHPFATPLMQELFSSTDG

Q: Which results are given for `C[C@]12CC[C@@H]3c4ccc(O)cc4C[C@@H](CCCCCCCCCS(=O)CCCC(F)(F)C(F)(F)F)[C@H]3[C@@H]1CC[C@@H]2O` (stereo partly specified)?
A: Potency [1]: inactive; outcome [2]: inactive; Potency [3]: inactive; Potency [4]: inactive; Potency [5]: 7.1 µM (active) and 10.5 µM (active) and 6.92 µM (active)

Q: Which Potency [1] does the source give for `COCC(C)N` (stereo unspecified) here?
A: inactive

Q: What about the Potency [6] of the same compound?
A: inactive

Q: And the outcome [2]?
A: inactive

Q: What about the Potency [3] of the same compound?
A: inactive

Q: And the Potency [7]?
A: inactive

Q: What about the Potency [4] of the same compound?
A: inactive

Q: And the Potency [5]?
A: inactive

Q: For `COc1ccc(C(=O)c2ccccc2)c(O)c1`, which Potency [1] is on record?
A: inactive

Q: What about the Potency [6] of the same compound?
A: inactive

Q: What about the outcome [2] of the same compound?
A: inactive

Q: What about the Potency [3] of the same compound?
A: inactive

Q: And the Potency [7]?
A: 60.1 µM (active) and 54.5 µM (active)

Q: And the Potency [4]?
A: 44.1 µM (active)

Q: What about the Potency [5] of the same compound?
A: 5.55 µM (active) and 10 µM (active) and 4.9 µM (active)

Q: Which Potency [1] does the source give for `C#C[C@]1(O)CC[C@H]2[C@@H]3CCc4cc(O)ccc4[C@H]3CC[C@@]21C` here?
A: 21.5 µM (active) and inactive

Q: What about the Potency [6] of the same compound?
A: 54.1 µM (active) and 54.5 µM (active)

Q: And the outcome [2]?
A: inactive

Q: What about the Potency [3] of the same compound?
A: inactive

Q: And the max activation [8]?
A: 10.3% (inactive)

Q: And the Potency [4]?
A: inactive

Q: What about the Potency [5] of the same compound?
A: 7.05 µM (active) and 10 µM (active) and 13.8 µM (active)

Q: With `NC(=O)OCC(COC(N)=O)c1ccccc1` as the compound, how does the Potency [1] read?
A: inactive

Q: And the Potency [6]?
A: inactive

Q: What about the outcome [2] of the same compound?
A: inactive

Q: What about the Potency [3] of the same compound?
A: inactive

Q: What about the Potency [7] of the same compound?
A: inactive

Q: And the Potency [4]?
A: inactive

Q: What about the Potency [5] of the same compound?
A: inactive and 34.7 µM (active)

Q: Which Potency [1] does the source give for `CC(=O)/C=C/C1=C(C)CCCC1(C)C` here?
A: inactive

Q: And the Potency [6]?
A: inactive

Q: And the outcome [2]?
A: inactive

Q: And the Potency [3]?
A: inactive

Q: What about the Potency [7] of the same compound?
A: 55.5 µM (active) and 17.2 µM (active) and 21.7 µM (active)

Q: What about the Potency [4] of the same compound?
A: inactive

Q: What about the Potency [5] of the same compound?
A: 40.7 µM (active) and 39.9 µM (active) and 71 µM (active)

Q: With `c1ccc2[nH]c(-c3cscn3)nc2c1` as the compound, how does the Potency [1] read?
A: inactive

Q: What about the Potency [6] of the same compound?
A: inactive

Q: And the outcome [2]?
A: inactive

Q: And the Potency [3]?
A: inactive

Q: What about the Potency [7] of the same compound?
A: 30.8 µM (active) and 770 nM (active) and 6.68 µM (active)

Q: And the Potency [4]?
A: 39.9 µM (active) and 38.9 µM (active)

Q: And the Potency [5]?
A: 35.8 µM (active) and 71 µM (active) and 34.7 µM (active)

Q: For `O=C(O)CN(CC(=O)O)CC(=O)O`, which Potency [1] is on record?
A: inactive

Q: What about the Potency [6] of the same compound?
A: inactive

Q: What about the outcome [2] of the same compound?
A: inactive

Q: And the Potency [3]?
A: inactive

Q: And the Potency [7]?
A: inactive

Q: What about the Potency [4] of the same compound?
A: inactive

Q: What about the Potency [5] of the same compound?
A: 36.1 µM (active) and inactive

Q: With `CC(C)CC(C)CC(O)CC(C)C` (stereo unspecified) as the compound, how does the Potency [1] read?
A: inactive

Q: And the Potency [6]?
A: inactive

Q: What about the outcome [2] of the same compound?
A: inactive

Q: What about the Potency [3] of the same compound?
A: inactive

Q: And the Potency [7]?
A: inactive

Q: And the Potency [4]?
A: inactive

Q: And the Potency [5]?
A: inactive

Reference: PubChem BioAssay (Tox21)
